The source made the active and inactive calls. Unless noted, how the calls were made is not given here.
Legend:
[1] = test system: Wnt5a (protein binding on small-molecule microarray); experiment: small molecules binding Wnt5a protein – biophysical, small-molecule microarray, 635/667 nm fluorescence, primary screen (AID 1142); conditions: 635 nm fluorescence, higher = more signal;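 further: fluorescence read at 667 nm with signal to noise per printed feature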
[2] = ATP-based viability of Huh7 replicon cells – cell-based, CellTiter-Glo luminescence, basal, 48 h, cytotoxicity control for HCV replication inhibitor project, primary screen (AID 1143); conditions: higher = more signal, called active from +8 up or from −8 down;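 further: Huh7 hepatoma cells carrying a hepatitis C replication reporter with no stimulus; test concentration not given here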
[3] = Pseudomonas biofilm growth suppression – PAO1 strain, BacTiter-Glo luminescence, LB-PBS, primary screen (AID 1144); conditions: P. aeruginosa PAO1 biofilm, 12 h, higher = more signal
[4] = basal CRE-LacZ reporter activity in PC12 – cell-based, unstimulated, primary screen (AID 1145); conditions: no forskolin, luminescence, 4.5 h, higher = more signal, called active from +8 up or from −8 down
[5] = forskolin-driven CRE-LacZ activity in PC12 – cell-based, CRE-LacZ reporter, forskolin-stimulated, primary screen (AID 1146); conditions: luminescence, 4.5 h, higher = more signal, called active from +8 up or from −8 down;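 further: PC12 cells with 6xCRE LacZ reporter stimulated by forskolin 10 µM; beta-galactosidase reporter signal reflecting CREB driven transcription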
[6] = biological target: Streptavidin (Streptomyces avidinii) (UniProt P22629); experiment: compounds binding control protein streptavidin – biophysical, small-molecule microarray, 635/667 nm fluorescence, artefact control for SMM compound annotation, primary screen (AID 1147); conditions: higher = more signal;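 further: signal reflects streptavidin binding to arrayed compounds as a control protein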
[7] = probe aInhba binding on compound microarray – biochemical, small-molecule microarray, 635/667 nm fluorescence, primary screen (AID 1148); conditions: higher = more signal;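 further: score merges 667nm spot fluorescence with signal-to-noise for antibody binding to printed compounds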
Torsin-1A (Homo sapiens) [8] = biological target: Torsin-1A (Homo sapiens) (UniProt O14656); experiment: TOR1A wild-type binding on microarray – cell lysate, small-molecule microarray, lysate, 635/667 nm, primary screen (AID 1149); conditions: COS7 hTOR1A-WT lysate, 635 nm fluorescence, higher = more signal
Torsin-1A (Homo sapiens) [9] = biological target: Torsin-1A (Homo sapiens) (UniProt O14656); experiment: torsin A mutant lysate binding on microarrays – cell lysate, small-molecule microarray, COS7 lysate, 635/667 nm fluorescence, primary screen (AID 1150); conditions: COS7 hTOR1A mutant lysate, 635 nm fluorescence, higher = more signal;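 further: score pools 667 nm emission and signal to noise measuring lysate protein binding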
[10] = test system: Sonic hedgehog protein (Shh); experiment: Sonic hedgehog microarray binding compounds – biochemical, small-molecule microarray, 635/667 nm fluorescence, primary screen (AID 1151); conditions: 635 nm fluorescence, higher = more signal;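 further: Shh protein binding to compounds spotted on small-molecule microarray slides; score combines spot fluorescence intensity with signal-to-noise across triplicate slides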

Sequence of Streptavidin (Streptomyces avidinii) (P22629 whole entry, looked up): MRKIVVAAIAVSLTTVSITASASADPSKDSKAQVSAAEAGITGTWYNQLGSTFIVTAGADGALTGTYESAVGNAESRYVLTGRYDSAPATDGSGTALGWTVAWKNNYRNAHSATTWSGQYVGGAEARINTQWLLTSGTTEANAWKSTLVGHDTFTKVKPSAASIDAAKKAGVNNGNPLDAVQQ
Sequence of Torsin-1A (Homo sapiens) (O14656 whole entry, looked up): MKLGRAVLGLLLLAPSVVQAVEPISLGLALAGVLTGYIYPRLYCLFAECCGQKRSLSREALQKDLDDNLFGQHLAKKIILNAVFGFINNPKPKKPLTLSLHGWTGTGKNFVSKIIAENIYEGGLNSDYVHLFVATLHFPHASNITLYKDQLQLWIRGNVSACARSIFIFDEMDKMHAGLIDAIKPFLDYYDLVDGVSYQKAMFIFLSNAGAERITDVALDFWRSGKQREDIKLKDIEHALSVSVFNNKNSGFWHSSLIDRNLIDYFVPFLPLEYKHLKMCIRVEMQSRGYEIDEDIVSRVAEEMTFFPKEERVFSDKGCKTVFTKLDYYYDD

Row | SMILES | composite z-score [1] | z-score [2] | z-score [3] | z-score [4] | z-score [5] | composite z-score [6] | composite z-score [7] | composite z-score (Torsin-1A (Homo sapiens) [8]) | composite z-score (Torsin-1A (Homo sapiens) [9]) | composite z-score [10]
1 | COCCOC(=O)N1C(=O)[C@@]2(c3cc(C#Cc4ccc(OC)cc4)ccc31)[C@H](c1ccc(O)cc1)N1[C@H](c3ccccc3)[C@H](c3ccccc3)OC(=O)[C@H]1[C@@H]2C(=O)Nc1nc2ccccc2s1 | 0.169 | -1.07 (inactive) | -0.155 (inactive) | 0.182 (inactive) | -0.0609 (inactive) | 0.302 | -0.11 | 0.277 | 0.226 | 1.76
2 | C=C(/C(=C/C[C@H](OC(=O)c1ccncc1)c1ccc(OCCO)cc1)c1cc(C(=O)OC)ccc1OC)C(C)C | -0.0134 | -3.91 (inactive) | -0.518 (inactive) | 3.9 (inactive) | -0.359 (inactive) | 1.23 | -0.016 | -0.511 | 0.284 | 0.711
3 | COC(=O)[C@]1(Cc2ccccc2)N=C(c2ccc(OCCCO)cc2)O[C@@H]1c1ccccc1N=[N+]=[N-] | 0.501 | -5.26 (inactive) | -0.441 (inactive) | 1.34 (inactive) | -1.47 (inactive) | 0.291 | -0.0221 | -0.0019 | 0.0366 | 0.354
4 | [N-]=[N+]=Nc1ccccc1C[C@@]1(C(=O)N2CCCCC2)N=C(c2ccc(OCCCO)cc2)O[C@@H]1c1ccccc1N=[N+]=[N-] | 0.648 | -5.13 (inactive) | 0.989 (inactive) | 0.801 (inactive) | -0.929 (inactive) | 1.33 | 0.404 | 0.46 | 0.585 | 0.248
5 | CN(C)CCCCCCNC(=O)[C@@H]1C[C@@H]2C(=O)N[C@@H](CCCC[N+](C)(C)C)C(=O)N2[C@@H]1c1ccc(O)cc1 | 0.133 | -0.217 (inactive) | 0.0162 (inactive) | 0.155 (inactive) | -0.0457 (inactive) | -0.253 | -0.589 | 0.659 | 0.771 | 1.66
6 | CCC(CC)C(O)C1C=CC2C(=O)N(c3ccccc3)C(=O)C2N1Nc1ccccc1 (stereo not given) | 0.213 | -0.125 (inactive) | -1.63 (inactive) | 1.01 (inactive) | -0.814 (inactive) | 1.21 | 0.948 | -0.0952 | 0.423 | 0.494
7 | O=C1[C@@]23C=C(Br)[C@H](C[C@@H]2COC3)[C@]12CO2 | -0.139 | -0.38 (inactive) | -0.00184 (inactive) | 1.04 (inactive) | 1.78 (inactive) | -1.08 | -0.204 | -0.672 | -0.666 | -0.0003
8 | CO[C@H]1O[C@H](CO)[C@@H](OC(=O)Nc2ccccc2-c2ccccc2)[C@H](OC(=O)Nc2ccccc2-c2ccccc2)[C@@H]1OC(=O)Nc1ccccc1-c1ccccc1 | 0.689 | -3.41 (inactive) | -0.399 (inactive) | 0.391 (inactive) | 0.0225 (inactive) | 1.08 | 0.173 | 0.1 | 0.53 | 1.37
9 | C=CC[C@]1(C(N)=O)COC(c2ccc(OCCCO)cc2)=N1 | 0.469 | -1.33 (inactive) | -0.151 (inactive) | 0.0359 (inactive) | 0.127 (inactive) | -0.266 | 0.027 | 1 | 1.18 | 0.395
10 | CCCCC(=C=CC[C@@H](O)c1ccc(CO)o1)CCO | 0.136 | -0.0181 (inactive) | -0.748 (inactive) | 2.69 (inactive) | -1.19 (inactive) | -0.419 | 0.185 | 0.867 | 0.359 | 1.37
11 | C#CCN(C/C=C/c1ccccc1)[C@H](CO)c1ccccc1 | 0.325 | -3.79 (inactive) | -0.192 (inactive) | 1.65 (inactive) | -0.121 (inactive) | 0.41 | -0.103 | 0.25 | 0.294 | 0.743
12 | COCCOC(=O)N1C(=O)[C@@]2(c3cc(C#CC4(O)CCCCCC4)ccc31)[C@H](C(=O)Nc1nc3ccccc3s1)[C@H]1C(=O)O[C@H](c3ccccc3)[C@H](c3ccccc3)N1[C@@H]2c1ccc(OCCO)cc1 | 0.564 | -3.02 (inactive) | -1.1 (inactive) | -0.748 (inactive) | 1.65 (inactive) | 0.587 | 0.366 | 0.669 | 0.849 | 1.42
13 | COc1ccc(C(=O)Nc2ccc(CN3C(=O)[C@]4(O[C@H](CC(=O)N5CCC[C@H]5CO)[C@@H]([Si](C)(C)c5ccc(OC)cc5)[C@@H]4C)c4ccccc43)cc2)cc1 | 0.156 | -4.81 (inactive) | -0.00818 (inactive) | 2.62 (inactive) | 0.124 (inactive) | 0.111 | 0.0785 | 0.585 | 0.421 | 2.05
14 | O=C1O[C@@H](c2ccccc2)[C@@H](c2ccccc2)N2[C@@H](c3ccc(OCCO)cc3)[C@]3(C(=O)Nc4ccc(C#CC5=CCCCC5)cc43)[C@@H](C(=O)N3CCCCCCC3)[C@H]12 | 1.18 | -2.05 (inactive) | -0.334 (inactive) | 0.568 (inactive) | 0.509 (inactive) | 2.92 | 1.93 | 1.58 | 2.02 | 1.37
15 | CCCC1(C(=O)OC)C=C2C(=C(c3ccccc3)C(=O)C2C)CN1 (stereo not given) | 0.256 | -0.752 (inactive) | 0.153 (inactive) | -0.375 (inactive) | 0.966 (inactive) | 0.312 | 0.27 | 0.52 | 0.0656 | -0.599
16 | CCCCCCc1nc(-c2ccc(-c3ccc(Cl)c(Cl)c3)o2)cc2c1[Si](C(C)C)(C(C)C)O[C@H]2c1ccccc1 | -0.355 | -0.731 (inactive) | -0.206 (inactive) | -0.113 (inactive) | 0.497 (inactive) | -0.711 | -0.0719 | -0.512 | 0.978 | -0.434
17 | COC(=O)[C@@]1(Cc2ccc(OC)cc2)[C@H]2c3cc(C(=O)N(C)C)n(Cc4ccc(C(F)(F)F)nc4)c3C[C@H]2CN1C(=O)c1ccccc1 | 0.24 | 0.398 (inactive) | -0.123 (inactive) | 0.59 (inactive) | 1.54 (inactive) | 0.365 | 0.397 | -0.0912 | 0.0628 | -0.709
18 | C=CCOC(=O)[C@H]1[C@@H]2C(=O)O[C@@H](c3ccccc3)[C@@H](c3ccccc3)N2[C@@H](c2ccc(OCCOC(=O)[C@@H]3C[C@@H]4C(=O)N5CCC[C@H]5C(=O)N4[C@@H]3c3cccc(OCCO)c3)cc2)[C@]12C(=O)Nc1ccc(I)cc12 | 0.535 | -0.402 (inactive) | -0.615 (inactive) | 0.423 (inactive) | -0.633 (inactive) | 0.763 | 0.944 | 0.821 | 0.573 | 2.18
19 | C=CC[C@]12N=C(c3ccc(OCCCO)cc3)O[C@H]1c1ccccc1N(CCS(=O)(=O)c1ccccc1)C2=O | 0.382 | -3.24 (inactive) | -0.438 (inactive) | -1.04 (inactive) | -1.87 (inactive) | 1.07 | -0.101 | 0.695 | 0.79 | 1.39
20 | C=CCNC(=O)[C@@H]1[C@H]2C(=O)O[C@H](c3ccccc3)[C@H](c3ccccc3)N2[C@H](c2ccc(OCCO)cc2)[C@@]12C(=O)N(C(=O)OCCOC)c1ccc(C#CCNC(N)=O)cc12 | 0.372 | -1.1 (inactive) | 0.388 (inactive) | 0.505 (inactive) | -0.419 (inactive) | 0.348 | 0.115 | 0.609 | 0.733 | 1.56
21 | C=CCN1Cc2ccccc2[C@@H]2OC(c3ccc(OCCCO)cc3)=N[C@]2(CCS(=O)(=O)c2ccccc2)C1=O | 1.02 | -2.93 (inactive) | -0.491 (inactive) | 2.65 (inactive) | -0.821 (inactive) | 0.316 | 0.122 | 0.625 | 0.969 | 1.77
22 | COc1ccc([C@H]2C[C@H]3C(Br)=C[C@@]2(CO)C(=O)[C@]32CO2)cc1 | 0.0718 | 0.187 (inactive) | -0.23 (inactive) | 0.309 (inactive) | 1.6 (inactive) | -0.264 | -0.0245 | -0.361 | -0.83 | -0.134
23 | C=CCC(OC(C)=O)[C@@H]1[C@@H](N(Cc2ccc(-c3cccc(C(F)(F)F)c3)o2)C(=O)c2cccc3ccccc23)c2cc(OCCCO)ccc2N1C(=O)Cc1ccc2ccccc2c1 (stereo not given in full) | -0.078 | -0.952 (inactive) | 0.318 (inactive) | 0.307 (inactive) | 0.848 (inactive) | -0.253 | 0.374 | 1.34 | -0.361 | 0.248
24 | COC(=O)[C@@]1(Cc2ccc(OC)cc2)[C@H]2c3cc(C(=O)N4CCCC4)n(CCSCCO)c3C[C@H]2CN1C(=O)c1ccccc1 | 0.631 | -0.974 (inactive) | 0.58 (inactive) | 1.34 (inactive) | 1.82 (inactive) | 0.532 | 0.257 | 0.396 | 1.45 | -0.623
25 | CCCC(=O)N(CCc1c[nH]c2ccccc12)[C@@H]1CC(C(=O)NCCO)=C[C@H](Oc2c(I)cc(CO)cc2OC)[C@H]1O | -0.0727 | -0.0737 (inactive) | -0.396 (inactive) | 0.486 (inactive) | -0.887 (inactive) | -0.268 | -0.128 | -0.24 | 0.0165 | -0.251
26 | O=C1C2C=CC(C(O)C=Cc3ccc([N+](=O)[O-])cc3)N(n3cnnc3)C2C(=O)N1Cc1ccccc1 (stereo not given) | 0.0873 | -0.274 (inactive) | -0.871 (inactive) | -0.368 (inactive) | 0.343 (inactive) | 1.1 | 0.0589 | 1.95 | 2.16 | 0.287
27 | CCOC(=O)C[C@H]1[C@H](OC(=O)c2cc3ccccc3oc2=O)[C@@H](NC(=O)CC(C)C)c2cc(OCCCO)ccc2N1C(=O)c1ccccc1 | 0.175 | -3.29 (inactive) | 1.25 (inactive) | 10.4 (active) | -1.37 (inactive) | 0.131 | -0.0986 | 0.272 | 0.205 | 0.595
28 | O=C1C2C=CC(C(O)c3ccc4c(c3)OCO4)N(Nc3ccc([N+](=O)[O-])cc3)C2C(=O)N1c1ccccc1 (stereo not given) | -0.0509 | -0.954 (inactive) | 0.105 (inactive) | -0.116 (inactive) | -0.222 (inactive) | 0.145 | -0.0178 | -0.0053 | 0.17 | -0.199
29 | COc1ccc([C@H]2C[C@H]3C(I)=C[C@@H]2C(=O)[C@]32CO2)cc1 | -0.149 | -0.307 (inactive) | -0.125 (inactive) | 5.38 (inactive) | -1.6 (inactive) | 1.25 | -0.152 | -0.067 | -0.126 | 0.817
